Screening results from PubChem.
Compounds with a hit are over-represented: about 8.1% of the library has one in this group of screens.
MITF inhib: inhibitors of MITF, primary screen, MITF inhibitor project, cell-based, luminescence; TRPM1 promoter luciferase, 24 h; inhibition, % (test concentration not listed); 37,000 compounds, 0.28% hits; AID 2240, 2010; in the data active = inhibition above about 85%; inconclusive = no clear call, values can overlap the other calls; inactive = below about 68%;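 note: human melanocyte line stably carrying TRPM1 promoter luciferase reporter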
Hedgehog inh: Hedgehog pathway signaling inhibitors, primary screen, luminescence, Shh-LIGHT2 cells, Gli-luciferase; inhibition, % (test concentration not listed); Shh-LIGHT2 Gli-luciferase reporter, 30 h; 22,000 compounds, 2.1% hits; AID 2313, 2010;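 active = mean inhibition across valid replicates above about 65%, limit read from the data; inconclusive = mean under the limit, yet half or more replicates past it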;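 note: pathway switched on by Shh-conditioned medium diluted 1 in 25 in low serum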
NOMO-1 viab: NOMO-1 AML cell viability reduction, primary screen, STK33 inhibitor project, CellTiter-Glo luminescence | NOMO-1 AML viability, 72 h | inhibition, % (concentration not given with the values) | 37,000 compounds, 7.5% hits; in the data active = inhibition above about 80%; inconclusive = no clear call, values can overlap the other calls
* = called active by the depositor; ? = inconclusive; . = no result given.

SMILES | MITF inhib | Hedgehog inh | NOMO-1 viab
CCC(Sc1nnnn1C)C(=O)Nc1cccc([N+](=O)[O-])c1 (stereo not given) | 10 | . | 1
COc1ccc(NC(=O)Nc2cccc3c2O[C@@H](CN(C)Cc2ccc(Oc4ccccc4)cc2)[C@@H](C)CN([C@@H](C)CO)C3=O)cc1 | 4 | 5 | 68
Cn1c2ccccc2c2nnc(SCC(=O)c3ccc(Cl)cc3)nc21 | 33 | . | 2
C[C@@H]1CN([C@@H](C)CO)C(=O)c2cccc(NS(=O)(=O)c3ccc(Cl)cc3)c2O[C@@H]1CN(C)S(=O)(=O)c1cccs1 | 10 | -46 | 85*
COc1ccc(NC(=O)Nc2ccc3c(c2)C(=O)N([C@H](C)CO)C[C@H](C)[C@H](CN(C)Cc2ccncc2)O3)cc1 | 4 | -13 | 94*
C[S+](O)c1ccc(CSc2nc(-c3ccc(F)cc3)c(-c3ccncc3)[nH]2)cc1 (stereo not given) | -7 | -55 | -37
Oc1c(C(Nc2cccnc2)c2ccc(C(F)(F)F)cc2)ccc2cccnc12 (stereo not given) | 67 | . | 109*
CN(CC(N)=O)S(=O)(=O)c1ccc2ccccc2c1 | 5 | . | 13
COc1cccc(N(CC(=O)Nc2ccc(OC)c(Cl)c2)S(C)(=O)=O)c1 | -5 | . | -6
Cc1cc(NC(=O)c2ccc(N)cc2)c(N)cc1N | -33 | ? | 30
C[C@H]1CN([C@@H](C)CO)C(=O)Cc2cc(NS(=O)(=O)c3ccc(F)cc3)ccc2O[C@@H]1CN(C)Cc1ccc(Oc2ccccc2)cc1 | 14 | -8 | 96*
CC1CCc2c(sc3ncn(CC(=O)Nc4c(C(C)C)cccc4C(C)C)c(=O)c23)C1 (stereo not given) | 21 | . | 46
C[C@@H]1CN([C@@H](C)CO)C(=O)c2cccc(NC(=O)CCCCCC(=O)Nc3ccccc3N)c2O[C@@H]1CN(C)Cc1ccc(Oc2ccccc2)cc1 | 2 | . | 126*
CC(C)NC(=O)Nc1ccc2c(c1)C(=O)N([C@H](C)CO)C[C@@H](C)[C@H](CN(C)Cc1ccc(C(=O)Nc3ccccc3N)cc1)O2 | -17 | . | 15
CC(C)NC(=O)N(C)C[C@H]1OCCCC[C@@H](C)Oc2ccc(NS(=O)(=O)c3cn(C)cn3)cc2C(=O)N([C@H](C)CO)C[C@@H]1C | -3 | 72* | -2
Cc1oc2c(c1C(=O)NCCCn1ccnc1)C(=O)c1ccccc1C2=O | 66 | 110* | 141*
CCOC(=O)c1c(NC(=O)COc2ccccc2Br)sc(C)c1C | -7 | . | -2
COc1ccc(OC)c(NC(=O)c2ccc(Cl)c(S(=O)(=O)Nc3ccc(C)cc3)c2)c1 | 16 | . | 93*
Cn1c(O)c(C=Nc2cccc(CO)c2)c2ccccc21 | -58 | 10 | 26
C[C@@H]1CN([C@H](C)CO)C(=O)Cc2cc(NC(=O)Nc3cccc4ccccc34)ccc2O[C@@H]1CN(C)CC1CCCCC1 | 16 | -3 | 87*
O=C(CSc1nc(-c2ccccc2)cs1)Nc1ccccc1 | -6 | . | -10
CCN(CC(=O)Nc1ccccc1OC)S(=O)(=O)c1ccc2ccccc2c1 | -9 | . | -4
Cc1cc(C)nc(N(C#N)C(C(=O)c2ccccc2)c2ccccc2)n1 (stereo not given) | 2 | . | 110*
C[C@@H]1CN([C@H](C)CO)C(=O)Cc2cc(NS(=O)(=O)c3ccc(F)cc3)ccc2O[C@H]1CN(C)CC1CC1 | 0 | -50 | 18
Cc1ccc(N(C(C)C(=O)Nc2cccc([N+](=O)[O-])c2)S(C)(=O)=O)cc1C (stereo not given) | 9 | . | 3
SMILES | MITF inhib | Hedgehog inh | NOMO-1 viab
Cc1ccc(S(=O)(=O)Nc2cccc3c2O[C@@H](CN(C)CC2CCCCC2)[C@@H](C)CN([C@H](C)CO)C3=O)cc1 | 0 | 88* | 51
C[C@H](CO)N1C[C@H](C)[C@H](CN(C)Cc2ccc(Cl)c(Cl)c2)Oc2ccc(NC(=O)Nc3ccc(C(F)(F)F)cc3)cc2C1=O | 49 | -6 | 125*
C[C@@H]1CN([C@H](C)CO)C(=O)Cc2cc(NS(=O)(=O)c3ccc(F)cc3)ccc2O[C@@H]1CN(C)CC1CCCCC1 | -2 | 4 | 14
CCOC(=O)c1ccccc1NC(=O)C(C)Oc1cc(C)c(Cl)c(C)c1 (stereo not given) | -7 | . | 35
COC(=O)c1c(NC(=S)N2CCN(Cc3c(C)nn(C)c3C)CC2)sc2c1CCC(C)C2 (stereo not given) | 43 | . | 58
Cc1ccc(NC(=O)c2ccc(CSc3ncnc4nc[nH]c34)cc2)cc1 | -58 | 14 | -1
CS(=NC(=O)Nc1ccc(Cl)cc1)c1sc(Cl)c2c1C(=O)CCC2 (stereo not given) | 3 | 53 | 116*
CCn1c(SCC(=O)Nc2ccc(Cl)cc2C)nnc1-c1ccc(Cl)cc1 | 8 | . | 14
NC(N)=NC(N)=Nc1ccccc1 | -1 | -19 | -21
Cc1ccc(S(=O)(=O)Nc2ccc3c(c2)C(=O)N([C@@H](C)CO)C[C@@H](C)[C@H](CN(C)Cc2ccc(Cl)c(Cl)c2)O3)cc1 | 6 | . | 89*
C[C@H](CO)N1C[C@H](C)[C@H](CN(C)Cc2ccc(C(=O)Nc3ccccc3N)cc2)Oc2ccc(NC(=O)C3CC3)cc2CC1=O | 2 | . | 127*
Cc1ccc(N(CC(=O)Nc2c(C)n(C)n(-c3ccccc3)c2=O)S(C)(=O)=O)cc1Cl | -1 | . | 9
Cc1ccc(S(=O)(=O)N(C)C[C@@H]2Oc3ccc(NC(=O)CCC(F)(F)F)cc3CC(=O)N([C@@H](C)CO)C[C@@H]2C)cc1 | 15 | 5 | 134*
CC(O)c1cncc2c(=O)n3c(cc12)-c1[nH]c2ccccc2c1CC3 (stereo not given) | 19 | 37 | 49
CCCC(O)c1c(O)cccc1C1(O)CC(=O)C/C1=C\C(O)CC(=O)O (stereo not given) | 15 | -4 | 121*
COc1ccc(CN(C)C[C@@H]2Oc3ccc(NS(=O)(=O)c4ccc(Cl)cc4)cc3CC(=O)N([C@H](C)CO)C[C@H]2C)cc1 | 25 | -20 | 18
Cc1ccc(C(=O)CSc2nc(C)nc3sc4c(c23)CCCC4)cc1 | -45 | . | 18
O=C(c1ccc([N+](=O)[O-])cc1)n1nc(-c2ccc(Cl)cc2)nc1NCc1ccco1 | 4 | . | ?
C[C@@H]1CN([C@@H](C)CO)C(=O)c2cccc(NC(=O)c3ccncc3)c2O[C@@H]1CN(C)Cc1ccc(Oc2ccccc2)cc1 | -12 | -4 | 9
CC(=O)Cc1cc(O)cc2oc(C)cc(=O)c12 | -14 | -42 | -19
C[C@H](CO)N1C[C@H](C)[C@H](CN(C)C(=O)Nc2ccc(C(F)(F)F)cc2)Oc2c(NC(=O)CCCCCC(=O)Nc3ccccc3N)cccc2C1=O | 22 | . | 114*
Cc1noc(C)c1S(=O)(=O)Nc1ccc2c(c1)C(=O)N([C@H](C)CO)C[C@H](C)[C@@H](CN(C)Cc1ccc(C(=O)O)cc1)OCCCC[C@@H](C)O2 | -8 | 5 | -21
C[C@H]1CN([C@@H](C)CO)C(=O)c2cc(NC(=O)CCC(F)(F)F)ccc2O[C@@H]1CN(C)Cc1ccc(C(=O)Nc2ccccc2N)cc1 | 0 | . | ?
COC(=O)COc1cccc(NC(=O)c2ccc(-c3ccccc3)cc2)c1 | 33 | . | 113*
